From the supplement of paper PMC9399229
± gives the standard deviation of the averaged measurements. Whole data set: some 1,900 compounds, median “relative cell viability (CellTiter-Glo), compound alone” near 1, cut for the lowest 2% near 0.16. Many of the other results were omitted from the sample, so the lowest values are more common in it than they were.

The compounds below were run on Hep3B (assay: relative cell viability (CellTiter-Glo), compound alone (fraction); higher = more viable cells (less growth inhibition)). Conditions: cabozantinib 0 µM; 4 days.
In the case of `C[C@@H]1O[C@@H](O[C@H]2C[C@@H](O)[C@]3(CO)[C@H]4[C@H](O)C[C@]5(C)[C@@H](C6=CC(=O)OC6)CC[C@]5(O)[C@@H]4CC[C@]3(O)C2)[C@H](O)[C@H](O)[C@H]1O` [Ouabain], the relative cell viability is reported as 0.103 ± 0.0012.
`CC(C)[C@]12O[C@H]1[C@@H]1O[C@]13[C@]1(O[C@H]1C[C@H]1C4=C(CC[C@@]13C)C(=O)OC4)[C@@H]2O` [Triptolide (PG490)] was tested, and the relative cell viability was 0.179 ± 0.009.
`CN1CCN(c2nc3ccccc3nc2Cl)CC1` gave a relative cell viability of 1.13 ± 0.04.
`Cn1cc(C2=C(c3cn(C4CCN(Cc5ccccn5)CC4)c4ccccc34)C(=O)NC2=O)c2ccccc21` gave a relative cell viability of 1.29 ± 0.031.
Work on `O=c1[nH]c2ccc(Cl)cc2c(N[C@@H]2CN3CCC2CC3)c1-c1nc2ccccc2[nH]1` yielded a relative cell viability of 0.13 ± 0.018.
Work on `COC(=O)C1=CCCN(C)C1` [Arecoline] yielded a relative cell viability of 1.02 ± 0.074.
With `COc1cc([C@@H]2c3cc4c(cc3[C@H](O)[C@H]3COC(=O)[C@@H]23)OCO4)cc(OC)c1OC` [Picropodophyllin (PPP)] the relative cell viability was 0.7418 ± 0.0018.
Compound `C[C@@H]1[C@H](O)[C@@H](C)/C=C/C=C/CC/C=C/C=C/C=C/C=C/[C@H](O[C@H]2O[C@@H](C)[C@H](O)[C@@H](N)[C@H]2O)C[C@@H]2O[C@](O)(C[C@@H](O)[C@H](O)CC[C@@H](O)C[C@@H](O)C[C@@H](O)CC(=O)O[C@H]1C)C[C@H](O)[C@H]2C(=O)O` [Nystatin (Fungicidin)] has a relative cell viability of 1.06 ± 0.15.
`C[C@H]1CCC/C=C/[C@@H]2C[C@H](O)C[C@H]2[C@H](O)/C=C/C(=O)O1` [Brefeldin A] gave a relative cell viability of 0.111 ± 0.0018.
With `CCOc1ccccc1-n1c(C(C)N2CCN(C(=O)COc3ccc(Cl)cc3)CC2)nc2ccccc2c1=O` (stereo not given) [Erastin] the relative cell viability was 1.21 ± 0.063.
With `CCN(Cc1ccc(Cl)nc1)/C(=C/[N+](=O)[O-])NC` [Nitenpyram] the relative cell viability was 0.914 ± 0.12.
Work on `[O-][n+]1ccccc1[S-].[O-][n+]1ccccc1[S-].[Zn+2]` [Zinc Pyrithione] yielded a relative cell viability of 0.0193 ± 0.0014.
With `CN1CCc2cc3c(cc2C1C1OC(=O)c2c1ccc1c2OCO1)OCO3` (single isomer, unassigned; (+)) [(+)-Bicuculline] the relative cell viability was 1.1 ± 0.094.
With `O=C1C=CC[C@@H]2[C@H]3CCCN4CCC[C@@H](CN12)[C@@H]34` [Sophocarpine] the relative cell viability was 1.02 ± 0.17.
With `CC(C)OC(=O)[C@H](C)N[P@](=O)(CO[C@H](C)Cn1cnc2c(N)ncnc21)Oc1ccccc1` [Tenofovir Alafenamide (GS-7340)] the relative cell viability was 1.12 ± 0.17.
With `CN1[C@@H]2CC(O)C[C@H]1[C@@H]1O[C@@H]12` (stereo not given in full) [Scopine] the relative cell viability was 1.05 ± 0.1.
For `CCN1CC2(OC(=O)c3ccccc3NC(C)=O)CCC(OC)C34C1C(CC23)C1(O)CC(OC)C2CC4C1(O)C2OC` (stereo not given) [Lappaconite HBr], the relative cell viability was 0.984 ± 0.092.
In the case of `CCN1CCN(C(=O)Cc2ccc(Nc3ncc(F)c(Nc4ccc(C(=O)Nc5ccccc5Cl)cc4)n3)cc2)CC1` [Aurora A Inhibitor I], the relative cell viability is reported as 0.328 ± 0.1.
`CCOC(=O)c1cncn1[C@H](C)c1ccccc1` [Etomidate] gave a relative cell viability of 1.24 ± 0.049.
For `c1ccc([C@@H]2C[C@H]2NC2CCNCC2)cc1`, the relative cell viability was 0.9895 ± 0.0065.
